Results filed as inconclusive are left out. Active and inactive are the calls of the source. Rule for the calls, unless noted: active = hit-call score of the fitted dose curve at least 0.9, where 1 is the maximum; inactive = score below 0.9.

Read-out in one assay: not listed separately
In words: BSK_SAg_SRB: Viability Assessment in the BioMAP Diversity Plus: SAg Assay (AID 2283096).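 Note: cells read one day after compound addition; hits may be either gain or loss of signal compared with DMSO.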 The settings on record: primary human HUVEC with PBMC. The method in brief: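 This overt-cytotoxicity endpoint quantifies protein in human endothelial/PBMC co-cultures at 24 h using SRB absorbance (560 nm) after trichloroacetic acid fixation. Values reflect signal change from the DMSO negative control, fitted bidirectionally.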
For the compound `CCCCCCCCC(CO)CCCCCC` (configuration not stated), the outcome was inactive.

On to `Oc1c(Cl)cc(Cl)c(Cl)c1Cl`, for which the AC50 is 20 µM (active).

`CCOC(=O)C1=NN(c2ccc(Cl)cc2Cl)C(C)(C(=O)OCC)C1` (configuration not stated): the outcome was inactive.

`c1ccc2sc(SSN3CCOCC3)nc2c1`: the result was inactive.

In the case of `CCOC(=O)/C=C\C(=O)OCC`, the result was inactive.

As for `Cc1ccc([N+](=O)[O-])cc1N`, the outcome was inactive.

As for `CC(c1cc(C(C)(C)C)cc(C(C)(C)C)c1O)c1cc(C(C)(C)C)cc(C(C)(C)C)c1O`, the outcome was inactive.

For `CCCCCCCCCCCC(=O)N(C)CC(=O)O`, the outcome was inactive.

Regarding `C=CC(=O)NC(C)(C)C`, the result was inactive.

Consider `C=CC(=O)OCCCCCCOC(=O)C=C`, for which the AC50 was 20 µM (active).

As to `CC=C(C)C(C)=O`, the outcome was inactive.

Turning to `CCN1CN(CC)CN(CC)C1`, the outcome was inactive.

`Fc1ccc(Br)cc1`: the result was inactive.

Regarding `C=C(C)C(=O)OCCCCCCCCCCCC`, the outcome was inactive.

In the case of `CCCCCC1=CCCC1=O`, the outcome was inactive.

As for `O=C(Cl)c1c(Cl)c(Cl)c(C(=O)Cl)c(Cl)c1Cl`, the result was inactive.

`C=CCCCCCCCCC=O`: the result was inactive.

Turning to `Oc1ccccc1Cc1ccccc1O`, the result was inactive.

As for `COc1ccc(C(=O)c2ccccc2)c(O)c1`, the result was inactive.

For `CC(C)[N+](C)(CCOC(=O)C1c2ccccc2Oc2ccccc21)C(C)C`, the outcome was inactive.

In the case of `O=C1CCCCCCCCCCC1`, the outcome was inactive.

With `CCCCCCCO`, the outcome was inactive.

As for `CCCCCCOC(=O)CCCCC(=O)OCCCCCC`, the outcome was inactive.

Take `CCc1cccc(C)c1N(C(=O)CS(=O)(=O)O)C(C)COC` (configuration not stated): the result was inactive.

As for `Oc1ccc(/C=C/c2cc(O)cc(O)c2)cc1`, the result was inactive.

Regarding `Clc1cc(Cl)c(Cl)c(Cl)c1Cl`, the outcome was inactive.

Regarding `CCCC(C)C(=O)OCC` (configuration not stated), the result was inactive.

The target of another assay is human CYP19A1, CYP19A1 (gene 1588) (UniProt P11511). The assay is described as follows: NVS_ADME_hCYP19A1: NovaScreen (NVS) CYP450-related Enzyme Activity (ADME) Assay for human CYP19A1 (AID 2283098; active = hit-call score of the fitted dose curve at least 0.9, where 1 is the maximum;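 for AC50: potency for inhibitors seen as loss of fluorescent enzyme signal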).
human CYP19A1, CYP19A1 (gene 1588), sequence (P11511 whole entry, looked up): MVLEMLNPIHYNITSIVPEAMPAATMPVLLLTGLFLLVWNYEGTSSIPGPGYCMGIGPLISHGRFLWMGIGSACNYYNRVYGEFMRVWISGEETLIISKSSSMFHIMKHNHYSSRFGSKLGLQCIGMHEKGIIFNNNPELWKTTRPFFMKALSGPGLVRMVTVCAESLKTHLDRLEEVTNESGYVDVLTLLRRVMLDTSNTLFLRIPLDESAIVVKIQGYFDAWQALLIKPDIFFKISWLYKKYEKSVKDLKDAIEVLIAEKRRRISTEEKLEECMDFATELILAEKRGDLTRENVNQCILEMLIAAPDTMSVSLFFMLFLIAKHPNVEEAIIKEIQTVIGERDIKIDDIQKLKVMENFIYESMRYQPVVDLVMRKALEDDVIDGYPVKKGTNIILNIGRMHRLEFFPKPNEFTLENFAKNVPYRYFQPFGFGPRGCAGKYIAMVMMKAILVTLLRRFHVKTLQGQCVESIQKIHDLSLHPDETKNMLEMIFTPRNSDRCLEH
Conditions: not given
As to the method:
NVS_ADME_hCYP19A1 is a biochemical, single-readout assay that uses extracted gene-proteins in a cell-free assay. Measurements were taken 0.5 hour after chemical dosing in a 384-well plate.NVS_ADME_hCYP19A1 is one of one assay component(s) measured or calculated from the NVS_ADME_hCYP19A1 assay. It is designed to make measurements of enzyme activity, a form of enzyme reporter, as detected with fluorescence intensity signals by Fluorescence technology.Data from the assay component NVS_ADME_hCYP19A1 was analyzed into 1 assay endpoint. This assay endpoint, NVS_ADME_hCYP19A1, was analyzed in the positive analysis fitting direction relative to Acetonitrile as the negative control and baseline of activity. Using a type of enzyme reporter, loss-of-signal activity can be used to understand changes in the enzymatic activity as they relate to the gene CYP19A1. Furthermore, this assay endpoint can be referred to as a primary readout, because this assay has produced multiple assay endpoints where this one serves a enzymatic activity function. To generalize the intended target to other relatable targets, this assay endpoint is annotated to the cyp intended target family, where the subfamily is steroidogenesis-related.
Binding assays used specific radioligands (tritiated, iodinated) with non-radioactive competitive displacement ligands in agonist or antagonist protocols (as indicated) and various reference compounds and inhibitors to titrate specific binding to receptors and transporters. Most enzyme assays (CYPs, kinases, phosphatases, proteases, HDACs) used recombinant protein and specific substrates (fluorescence mostly, some colorimetric and radioactive) and inhibitors, followed by a biochemical separation of substrate and product. All assays for the biochemical HTS were initially run in duplicate at a single concentration (10 uM for CYP450 assays and 25 uM for all others). […] Each assay was run with positive and negative controls, and concurrent controls on every plate. The follow-up (secondary) screen tested active chemical-pairs in concentration series, as well as a few additional assays not tested in the primary screen, some selected negative inactives, and several cases re-run in the concentration series for confirmatory purposes.
Turning to `O=C(OCc1ccccc1)c1ccc(O)cc1`, the AC50 was 4.08 µM (active).

`CCCC(CC)c1ccccc1` (configuration not stated): the AC50 is 10.4 µM (active).

Take `Cc1ccc(C)c(OCCCC(C)(C)C(=O)O)c1`: the AC50 was 15.6 µM (active).

For the compound `O=C(O)c1ccc2c(c1)C(=O)OC2=O`, the compound was called inactive.

Regarding `CCCCC(CC)COS(=O)(=O)O` (configuration not stated), the result was inactive.

The record behind these values is PubChem BioAssay (EPA / NIEHS).
